From PubChem BioAssay
Shown are actives, neighbours in structure and some others; about 1.6% of the full set was active somewhere.
gsp agonist = gsp mutant agonism; gsp mutant cells, cAMP HTRF, 30 min; Potency, µM (titrated, usually from 76.9 µM), for inactives: top-dose activation (cAMP increase), actives largely listed as activators; actives 0.13% (n = 340,000); AID 624287; active = well fitted activation curve with a large enough effect; inconclusive = small, poorly fitted or top-dose-only effect, or another doubt; inactive = no such curve, though single readings can be large or run the other way; cell line not stated here;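 note: phosphodiesterase inhibitor Ro 20-1724 added with compounds to block cAMP breakdown; potency is the fitted concentration of half-maximal effect; nearly all actives have a fitted effect of over 60% in size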
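Cells in DMEM/10% FBS with G418 were pretreated with compounds in DMSO plus […] (300 uM stock) for 30 min at 37C. cAMP was measured by HTRF (cAMP-d2 plus anti-cAMP antibody-K) after 30 min at room temperature.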
Giardia kill = Giardia lamblia killing | Giardia lamblia trophozoite viability | activity change, % at 7.66 µM, hits read low | actives 0.15% (n = 340,000); in the data active = activity change below about -80%; inconclusive = between about -30% and that limit;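 note: parasites exposed to compound for two days anaerobically before the ATP read; % is set by controls: 0 for no effect and ±100 for the full control effect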
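Each well holds 100 Giardia trophozoites and compound. After two days (48 hrs) at 37 deg C in anaerobic conditions, ATP is quantified by luminescence.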
RXFP1 ag = activates the human relaxin receptor RXFP1 | Potency, µM (series often up to 57.5 µM), without a hit: at the highest dose activation, usual class: activators | Q9HBX9 | actives 0.3% (n = 370,000) | AID 2676 | HEK293T-RXFP1 cAMP TR-FRET, 30 min; response scale: percent of porcine relaxin response, buffer zero; active = well fitted activation curve with a large enough effect; inconclusive = small, poorly fitted or top-dose-only effect; note: potency is the fitted concentration of half-maximal effect; % is set by controls: 0 for no effect and ±100 for the full control effect; nearly all actives have a fitted effect of over 60% in size
Target sequence (Q9HBX9 whole entry, looked up): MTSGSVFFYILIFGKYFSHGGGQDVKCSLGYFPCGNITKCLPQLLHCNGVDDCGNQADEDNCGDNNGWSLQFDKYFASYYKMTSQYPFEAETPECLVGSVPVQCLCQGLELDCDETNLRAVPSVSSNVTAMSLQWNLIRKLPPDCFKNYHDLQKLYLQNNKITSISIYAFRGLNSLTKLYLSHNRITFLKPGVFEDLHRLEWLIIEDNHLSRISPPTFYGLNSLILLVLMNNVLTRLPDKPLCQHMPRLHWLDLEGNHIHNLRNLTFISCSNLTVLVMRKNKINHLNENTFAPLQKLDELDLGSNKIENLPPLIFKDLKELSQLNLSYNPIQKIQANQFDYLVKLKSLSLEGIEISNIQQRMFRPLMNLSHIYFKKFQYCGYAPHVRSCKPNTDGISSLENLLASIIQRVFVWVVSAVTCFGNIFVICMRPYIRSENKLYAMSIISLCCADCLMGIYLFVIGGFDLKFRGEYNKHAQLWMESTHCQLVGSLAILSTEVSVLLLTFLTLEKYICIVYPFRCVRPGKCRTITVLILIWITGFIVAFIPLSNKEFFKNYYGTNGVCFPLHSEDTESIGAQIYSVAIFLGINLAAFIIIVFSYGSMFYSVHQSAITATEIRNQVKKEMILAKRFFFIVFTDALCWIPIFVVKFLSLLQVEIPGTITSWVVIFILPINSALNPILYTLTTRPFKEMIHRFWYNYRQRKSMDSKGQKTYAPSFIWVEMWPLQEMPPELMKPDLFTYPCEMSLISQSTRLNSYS
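HEK293 cells stably expressing RXFP1, treated 30 min at 37C with compounds plus PDE4 inhibitor Ro 20174; cAMP measured by HTRF TR-FRET. Normalized to buffer and 29 nM porcine relaxin; EC50 by Hill fit.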
gsp antagonist = antagonists of gsp mutant (McCune-Albright syndrome); gsp-mutant cells, cAMP HTRF, 30 min; Potency, µM (top dose mostly 76.9 µM), for inactives: top-dose activity change, negative = inhibition, hits mostly inhibitors; actives 0.4% (n = 340,000); AID 624288; calls by dose curve; cell line not stated here;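 note: intracellular cAMP measured with PDE inhibitor Ro 20-1724 present during compound exposure; potency is the fitted concentration of half-maximal effect; % is set by controls: 0 for no effect and ±100 for the full control effect; nearly all actives have a fitted effect of over 65% in size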
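HTRF cAMP read-out (cAMP-d2 plus anti-cAMP antibody-K in lysis buffer, 30 min RT). Before lysis, cells are exposed to compounds with […] for 30 min at 37C in DPBS containing Ca/Mg, BSA and Tween 20.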
RXFP1 antagonist = RXFP1 (human) relaxin receptor antagonism; Q9HBX9; HEK293-RXFP1, relaxin-stimulated cAMP HTRF, 30 min; hits give low values; activity change, negative = inhibition, % at 57.5 µM; actives 0.59% (n = 350,000); AID 1259400;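 active = activity change of -60% or lower, but not beyond a set lower limit; inconclusive = change between -60% and -40%, or beyond the set limit; inactive = change above -40%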; note: % is set by controls: 0 for no effect and ±100 for the full control effect
Coupling enz = coupling enzyme interference in Giardia aldolase counter-screen. activity change, negative = inhibition, % at 58.2 µM, hits read low. AID 2472. coupling enzyme system counterscreen, AmpLite Red fluorescence. actives 0.67% (n = 290,000); in the data active = activity change below about -30%; note: % is set by controls: 0 for no effect and ±100 for the full control effect
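Fluorescence at 525 nm excitation and 598 nm emission measured inhibition of the coupled detection system without aldolase. Compounds (at 57.5 uM final) were preincubated 10 min at room temperature with coupling enzyme reagent before a 20 min substrate/AmpLite Red step.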
* marks the source's active call; other numbers are inactive results; u = inconclusive; x = no result shown; ! = a repeat was not active; [ ] = another dose, or the depositor's remark.

SMILES	gsp agonist	Giardia kill	RXFP1 ag	gsp antagonist	RXFP1 antagonist	Coupling enz
O=C(O)C(Cc1ccc(O)cc1)N1C(=O)c2c(Cl)c(Cl)c(Cl)c(Cl)c2C1=O (stereo not given)	-34%[15.4 µM]	-10	x	-2%	-62*	x
COc1cc(C2C(C(=O)c3cc4ccccc4o3)=C(O)C(=O)N2c2cc(C)on2)cc(OC)c1OC (stereo not given)	u	8	u	1%	6	1
O=C(Nc1ccc2nc(-c3ccco3)c(-c3ccco3)nc2c1)N1CCCC1	x	12	x	x	x	x
O=C1NC(=O)/C(=C\c2ccc(Oc3cnccn3)cc2)S1	-1%[15.4 µM]	-3	1%	u	1	-2
CCCn1nc(C(=O)OCC(=O)c2ccc3c(c2)NC(=O)CO3)c2ccccc2c1=O	-2%	3	3%	6.3µM*	-2	0
C=CCOC(=O)C1=C(C)N(C)C(=O)NC1c1cc2c(cc1Br)OCO2 (stereo not given)	-49%	6	3%	0%	-74*	5
CC[C@H](C)[C@H](NC(=O)[C@H](Cc1cnc[nH]1)NC(=O)[C@@H](NC(=O)[C@H](CCCNC(=N)N)NC(=O)[C@H](CCCCN)NC(=O)[C@H](CCCNC(=N)N)NC(=O)[C@H](CCCCN)NC(=O)[C@@H](N)CC(N)=O)[C@@H](C)CC)C(=O)NCC(=O)N1CCC[C@H]1C(=O)NCC(=O)N[C@@H](CCCNC(=N)N)C(=O)N[C@@H](C)C(=O)N[C@@H](Cc1ccccc1)C(=O)N[C@@H](Cc1ccc(O)cc1)C(=O)N[C@H](C(=O)N[C@H](C(=O)N[C@@H](CCCCN)C(=O)N[C@@H](CC(N)=O)C(=O)N[C@H](C(=O)N[C@H](C(=O)NCC(=O)N[C@H](C(=O)N[C@H](C(=O)N[C@@H](CS)C(=O)O)[C@@H](C)CC)[C@@H](C)O)[C@@H](C)CC)[C@@H](C)CC)[C@@H](C)O)[C@@H](C)O	x	x	x	x	x	0
CC(C)([CH2][Sn]([CH2]C(C)(C)c1ccccc1)([CH2]C(C)(C)c1ccccc1)[O][Sn]([CH2]C(C)(C)c1ccccc1)([CH2]C(C)(C)c1ccccc1)[CH2]C(C)(C)c1ccccc1)c1ccccc1	x	x	x	x	x	1
O=S(=O)(c1cccc(C(F)(F)F)c1)n1c(/C=C/c2ccccc2)nc2ccccc21	x	x	4%	x	-5	x
CCOC(=O)/C(C#N)=C/C1=C(N2CCOCC2)CC(C)(C)OC1	0%[15.4 µM]	11	2%	-5%	-3	1
Cc1ccc(C)c(N2CCN(C(=O)CCCn3c(=S)[nH]c4cc5c(cc4c3=O)OCO5)CC2)c1	5%	18	0%	3%	-102*	0
O=C(Nc1ccc2oc(-c3ccccc3F)nc2c1)c1ccc([N+](=O)[O-])o1	4%	-96*	0%	4%	0	2
Cc1cc(N2C(=O)C(O)=C(C(=O)c3cc4ccccc4o3)C2c2cccc(Br)c2)no1 (stereo not given)	6.3µM*	-17	16µM*	2%	10	x
CCN(CC)S(=O)(=O)c1cccc(NC(=O)COc2ncnc3sccc23)c1	25µM*	0	u	2%	1	1
O=S(=O)(c1ccccc1)c1nc(-c2ccco2)oc1N1CCOCC1	-45%	-7	0%	-1%	3	1
CC(C)CCNC(=O)c1ccc2c(c1)ncn2C1CCCC1	-2%[15.4 µM]	10	5%	7.9µM*	-8	3
COc1ccccc1NC(=O)CN(Cc1ccco1)C(=O)c1ccc(-n2nc(C)cc2C)cc1	-12%	-4	1%	-15%	-11	-2
Cc1ccc(NC(=S)Nc2cccc3cnccc23)cc1	1%	9	7%	-2%	0	-38*
c1ccc(OCCSc2nnc3sc4ccccc4n23)cc1	u	-19	3%	-9%	-12	-39*
COc1ccc(CCNc2nc(-c3ccncc3)cs2)cc1OC	-2%	6	1%	-15%	5	-19
O=C(Nc1nnc(-c2ccccc2)s1)C1CCCN(C(=O)c2ccoc2)C1 (stereo not given)	x	6	x	x	x	x
O=[N+]([O-])c1cc(S(=O)(=O)N2CCOCC2)ccc1OCc1cccc(Cl)c1	2%	14	-2%	9%	-13	x
Cc1ccc(-n2c(=O)c3ccc(C(=O)NCc4ccccc4Cl)cc3n(Cc3cccc(F)c3)c2=O)cc1	x	x	32µM*	x	x	x
N[C@H](C(=O)O)[C@@H](O)c1ccc(O)c(O)c1	x	x	x	x	19	x
CCOC(=O)N1CCN(C(=O)Nc2cccc3ccccc23)CC1	8%[15.4 µM]	-7	1%	-8%	-1	-2
SMILES	gsp agonist	Giardia kill	RXFP1 ag	gsp antagonist	RXFP1 antagonist	Coupling enz
Cc1cc(C)n2nc3nc4c(cc3c2n1)CCCC4	14µM*	15	13%	19%	3	-20
Cc1ccc(S(=O)(=O)N2CCN(c3nc(-c4cccs4)nc4cccnc34)CC2)cc1	x	-6	x	x	x	x
O=c1[nH]c2ccccc2c(=O)n1CCCl	x	x	x	x	11	x
O=C1NC2CCCCN2C12CCN(CCCN1c3ccccc3CCc3ccc(Cl)cc31)CC2 (stereo not given)	x	x	x	x	-74*	x
CC[C@]12c3[nH]c4ccc(OC)cc4c3CCN1C(=O)C(CC(=O)NCCc1ccccn1)C[C@@H]2C(=O)N1CCN(C(=O)c2ccco2)CC1 (stereo not given in full)	x	5	x	4%	x	x
Cc1cc2c(c(C)c1Cl)C(c1ccc3c(c1)OCO3)CC(O)(c1ccccc1)O2 (stereo not given)	x	3	x	x	x	-6
COc1ccc(C(C)NCCC(c2ccc(OC(C)C)cc2)c2ccccc2OC)cc1 (stereo not given)	-2%	-10	0%	-3%	-90*	-1
COc1ccc(-c2nc3c(c4c2C[C@H](c2ccccc2)OC4)CN(S(=O)(=O)c2ccc(NC(C)=O)cc2)CC3)c(C)c1	x	x	x	x	x	3
Cc1csc(=O)n1CCC(=O)OCC(=O)c1c(N)n(CC(C)C)c(=O)n(C)c1=O	16%	-8	3%	-12%	-10	x
COc1ccc2cc(C(=O)C3CCCN(C(=O)CCc4ccccn4)C3)ccc2c1 (stereo not given)	-12%[15.4 µM]	-9	2%	4.5µM*	-3	1
CCc1nnc(NC(=O)CSc2nnc(-c3cc4ccccc4cc3O)n2CC)s1	4%	17	0%	28µM*	-20	2
COCCNC(=O)CSc1nc2ccc(N3CCOCC3)cc2c(=O)n1Cc1ccc(OC)cc1	17%	15	5%	-10%	-3	-39*
CN(C)CCc1cc2c(c3c1ccc1ccccc13)OCO2	24%	-7	1%	19%	3	-36*!
N#Cc1c(NC(=O)c2ccccc2)sc2c1CCC2	24%	-10	1%	-9%	4	-10
COc1ccc(OC)c(NC(=O)C(C)OC(=O)c2cc3ccccc3[nH]2)c1 (stereo not given)	5%	4	x	22µM*	x	x
CCN(CC)C(=O)Nc1ccc(OCC(O)CNC(C)(C)C)c(C(C)=O)c1 (stereo not given)	x	x	x	x	-11	x
N#CC1c2ccccc2C=CN1C(=O)N(c1ccccc1)c1ccccc1 (stereo not given)	-1%[15.4 µM]	-14	x	-32%	-94*	x
Cc1ccc(C(=O)Nc2cccc3ccccc23)o1	-9%[15.4 µM]	-2	x	7%	-14	x
COC(=O)C1=C(C(=O)OC)[C@@H]2N(C)c3ccccc3[C@@]23C[C@@H](CO)N(C(=O)c2ccco2)C3=N1	x	x	x	x	x	1
Oc1ccc2ccccc2c1C=NCc1ccccc1	-11%	3	-2%	-16%	-9	-32*
OCCNCc1ccc(-c2ccccc2)cc1	1%	4	0%	13%	25	0
Cc1cc(/C=C2/C(=N)N3C(=NC2=O)SN=C3S(C)(=O)=O)c(C)n1-c1ccc(F)cc1	2%	-2	-1%	-20%	0	7
